Data as given in PubChem BioAssay (Tox21).
Records with an inconclusive call do not appear. Activity calls are given as the source filed them. Unless noted, the call rests on the fitted dose curve; in most records, active means well fitted curve in the direction sought with a large enough effect in the repeat runs; inconclusive means weak or mixed curves; inactive means no such curve, though single readings can be large; an effect the other way counts as inactive or inconclusive.

Tests used:
[1] = qHTS assay for small molecule agonists of the p53 signaling pathway (AID 651631; calls by dose curve; further: nearly all actives have a fitted effect of over 15% in size)
How it was run: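 Fluorescence intensity from cleaved LiveBLAzer B/G substrate (2 h, room temperature) served as the signal. Beforehand, HCT-116 reporter cells bearing p53 response elements were treated 16 h at 37 °C with DMSO-dissolved compounds.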

[2] = qHTS assay for small molecules that induce genotoxicity in human embryonic kidney cells expressing luciferase-tagged ATAD5 (AID 651632); further: nearly all actives have a fitted effect of over 15% in size
How it was run: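 Cells were seeded at 2,000 per well, dosed with compound, and incubated 16 hr at 37C in 5% CO2. Luciferase activity was then quantified after a 30 min room-temperature incubation with Amplite.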

[3] = qHTS assay for small molecule agonists of the p53 signaling pathway - cell viability (AID 651633; calls by dose curve;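 further: p53RE-bla HCT reporter cells with a stable beta-lactamase p53 reporter; series mostly up to about 83 µM; nearly all actives have a fitted effect of over 30% in size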)
How it was run: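 p53RE-bla cells were treated with compound for 16 hours at 37 C. Cytotoxicity was then measured as CellTiter-Glo luminescence after 30 min at room temperature.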

[4] = qHTS assay for small molecules that induce genotoxicity in human embryonic kidney cells expressing luciferase-tagged ATAD5 - cell viability (AID 651634; calls by dose curve; further: nearly all actives have a fitted effect of over 25% in size)
How it was run: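 Cells (HEK293T, luciferase-tagged ATAD5) are seeded at 2,000 per well, dosed with compound or DMSO vehicle, and incubated 15.5 hr at 37C and 5% CO2. CellTiter-Fluor is added for 30 min before fluorescence is measured.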

[5] = qHTS assay for small molecule disruptors of the mitochondrial membrane potential - cell viability (AID 720634; calls by dose curve;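 further: human HepG2 liver cancer cells; series mostly up to about 83 µM; nearly all actives have a fitted effect of over 20% in size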)
How it was run: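 Cytotoxicity was measured by ATP quantitation in HepG2 wells that had first been treated with compound for 1 hr and stained with m-MPI dye; CellTiter-Glo incubation was 30 min at room temperature.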

[6] = qHTS assay for small molecule disruptors of the mitochondrial membrane potential (AID 720635)
How it was run: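 HepG2 cells exposed to compound 1 hr at 37C, then Mito-MPS dye 30 min. Ratio read of aggregate (540/590 nm) versus monomer (490/535 nm) fluorescence.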

[7] = qHTS assay to test for compound auto fluorescence at 590 nm (red) in HepG2 cells (AID 720674)
How it was run: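 Seeding: 2,000 HepG2 cells/well, MEM/10% FBS, overnight 37 C. Dosing: compound vs DMSO. Incubation: 1 hr, 37 C, 5% CO2. Read: fluorescence 540 ex/590 em, Rose Bengal sodium as red reference.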

[8] = qHTS assay to test for compound auto fluorescence at 535 nm (green) in HepG2 cells (AID 720675)
[9] = qHTS assay to test for compound auto fluorescence at 460 nm (blue) in HEK293 cells (AID 720678)
How it was run: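 Intrinsic compound fluorescence is recorded in live HEK293 cultures after overnight incubation at 37C, 5% CO2, using excitation 405 nm and emission 460 nm. Values are referenced to triamterene.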

[10] = qHTS assay to test for compound auto fluorescence at 590 nm (red) in HEK293 cells (AID 720679)
How it was run: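 Red autofluorescence, HEK293 cells: 2,000 cells/well; attach 4-5 hr 37C; add 23 nL cpd or DMSO; incubate o/n 37C 5% CO2; read Ex540/Em590; Rose Bengal sodium reference.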
On the % scale 0 is the no-effect control and ±100 the full control effect.

CN1CC(=O)NC1=N
inactive: outcome [1] | Potency [2] | outcome [3] | Potency [4] | Potency [5] | Potency [6] | outcome [7] | outcome [8] | outcome [9] | outcome [10]

O=C(O)Cc1ccc(CCNS(=O)(=O)c2ccc(Cl)cc2)cc1
inactive: outcome [1] | Potency [2] | outcome [3] | Potency [4] | Potency [5] | outcome [7] | outcome [8] | outcome [9] | outcome [10]

COC(=O)c1c(Cl)c(Cl)c(C(=O)OC)c(Cl)c1Cl
inactive: outcome [1] | Potency [2] | outcome [3] | Potency [4] | Potency [5] | Potency [6] | outcome [7] | outcome [8] | outcome [9] | outcome [10]

CCSC(=O)N(CC(C)C)CC(C)C
inactive: outcome [1] | Potency [2] | outcome [3] | Potency [4] | Potency [5] | Potency [6] | outcome [7] | outcome [8] | outcome [9] | outcome [10]

Nc1nc2c(ncn2COC(CO)CO)c(=O)[nH]1
inactive: outcome [1] | Potency [2] | outcome [3] | Potency [4] | outcome [7] | outcome [8] | outcome [9] | outcome [10]

C[N+](C)(C)CCCCCC[N+](C)(C)C
inactive: outcome [1] | Potency [2] | outcome [3] | Potency [4] | Potency [5] | outcome [7] | outcome [8] | outcome [9] | outcome [10]

NC(=O)COCCN1CCN(C(c2ccccc2)c2ccc(Cl)cc2)CC1 (centres undefined)
inactive: outcome [1] | Potency [2] | outcome [3] | Potency [4] | Potency [5] | outcome [7] | outcome [8] | outcome [9] | outcome [10]

C[C@@H]1CCN(C(=O)[C@H](CCCN=C(N)N)NS(=O)(=O)c2cccc3c2NC[C@H](C)C3)[C@@H](C(=O)O)C1
inactive: outcome [1] | Potency [2] | outcome [3] | Potency [4] | Potency [5] | outcome [7] | outcome [8] | outcome [9] | outcome [10]

COC(=O)c1ccc(C)cc1C1=NC(C)(C(C)C)C(=O)N1 (centres undefined)
inactive: outcome [1] | Potency [2] | outcome [3] | Potency [4] | Potency [5] | outcome [7] | outcome [8] | outcome [9] | outcome [10]

CCC(C)S (centres undefined)
inactive: activation [1] -2.85% [at 3.72 µM] | activation [2] 1.12% [at 3.63 µM] | activity change, negative = cytotoxicity [3] -9.49% [at 3.63 µM] | activity, negative = cytotoxicity [4] -7.36% [at 3.63 µM] | activity change, negative = cytotoxicity [5] 9.33% [at 3.63 µM] | fluorescence, relative to Rose Bengal [7] -0.0609% [at 3.72 µM] | fluorescence, % of fluorescein control [8] -0.0052% [at 3.72 µM] | fluorescence, % of triamterene [9] 0.0233% [at 3.72 µM] | fluorescence, % of fluorescent control [10] 0.243% [at 3.72 µM]

Nc1ccc(S(=O)(=O)Nc2ccnn2-c2ccccc2)cc1
inactive: outcome [1] | Potency [2] | outcome [3] | Potency [4] | Potency [5] | outcome [7] | outcome [8] | outcome [9] | outcome [10]

NC(=O)c1ccc([N+](=O)[O-])cc1
inactive: outcome [1] | Potency [2] | outcome [3] | Potency [4] | Potency [5] | outcome [7] | outcome [8] | outcome [9] | outcome [10]

CCN1CCC[C@H]1CNC(=O)c1c(O)c(Cl)cc(Cl)c1OC
inactive: outcome [1] | Potency [2] | outcome [3] | Potency [4] | Potency [5] | outcome [7] | outcome [8] | outcome [9] | outcome [10]

Cc1cccn2c(=O)c(-c3nnn[nH]3)cnc12
inactive: outcome [1] | Potency [2] | outcome [3] | Potency [4] | Potency [5] | outcome [7] | outcome [8] | outcome [9] | outcome [10]

CC/C=C\CCOC(C)=O
inactive: outcome [1] | Potency [2] | outcome [3] | Potency [4] | Potency [5] | outcome [7] | outcome [8] | outcome [9] | outcome [10]

CC(=O)c1ccccc1O
inactive: outcome [1] | Potency [2] | outcome [3] | Potency [4] | Potency [5] | outcome [7] | outcome [8] | outcome [9] | outcome [10]

NC(=O)c1ccc(N)cc1
inactive: outcome [1] | Potency [2] | outcome [3] | Potency [4] | Potency [5] | outcome [7] | outcome [8] | outcome [9] | outcome [10]

CCOC(=O)[C@H](CCc1ccccc1)N[C@@H](C)C(=O)N1[C@H](C(=O)O)C[C@@H]2CCC[C@@H]21
inactive: outcome [1] | Potency [2] | outcome [3] | Potency [4] | Potency [5] | outcome [7] | outcome [8] | outcome [9] | outcome [10]

COc1ccc2c(c1)c(CC(=O)OCC(=O)O)c(C)n2C(=O)c1ccc(Cl)cc1
inactive: outcome [1] | Potency [2] | outcome [3] | Potency [4] | Potency [5] | outcome [7] | outcome [8] | outcome [9] | outcome [10]

CCOC(=O)CCC(C)=O
inactive: outcome [1] | Potency [2] | outcome [3] | Potency [4] | Potency [5] | outcome [7] | outcome [8] | outcome [9] | outcome [10]

C=C[Si](OC(=C)C)(OC(=C)C)OC(=C)C
inactive: outcome [1] | Potency [2] | outcome [3] | Potency [4] | Potency [5] | outcome [7] | outcome [8] | outcome [9] | outcome [10]

CCCCC(CC)COC(=O)c1ccccc1O (centres undefined)
inactive: outcome [1] | Potency [2] | outcome [3] | Potency [4] | Potency [5] | outcome [7] | outcome [8] | outcome [9] | outcome [10]

N[C@H](C(=O)O)c1ccc(O)cc1
inactive: outcome [1] | Potency [2] | Potency [4] | Potency [5] | Potency [6] | outcome [7] | outcome [8] | outcome [9] | outcome [10]

COC(C)(C)CCCC(C)CC=O (centres undefined)
inactive: outcome [1] | Potency [2] | outcome [3] | Potency [4] | Potency [5] | outcome [7] | outcome [8] | outcome [9] | outcome [10]

CCOC(C)(C)C
inactive: outcome [1] | Potency [2] | outcome [3] | Potency [4] | Potency [5] | outcome [7] | outcome [8] | outcome [9] | outcome [10]

CN(C)CCCNCCCN(C)C
inactive: outcome [1] | Potency [2] | outcome [3] | Potency [4] | outcome [7] | outcome [8] | outcome [9] | outcome [10]

CC1(C)CO[C@@H](CC(=O)O)CN1
inactive: outcome [1] | Potency [2] | outcome [3] | Potency [4] | Potency [5] | outcome [7] | outcome [8] | outcome [9] | outcome [10]
